Bioassay records as filed in PubChem BioAssay.
Hits are enriched below; roughly 11% of the tested compounds scored in any of these assays.
IMPase inh – cell-permeable inhibitors of inositol monophosphatase (IMPase) | P97697 | CHO-M1 cells, IP1 accumulation, HTRF TR-FRET ratio | inhibition (IP1 accumulation), % at 46.1 µM | 120,000 tested, under 10 active; active = well fitted curve in the direction sought with a large enough effect in the signal ratio, not every such curve was filed as active; inconclusive = small, poorly fitted or top-dose-only effect, or a change in a side signal; inactive = no such curve, though single readings can be large or run the other way; the % refers to the signal ratio;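 also: cells stimulated with carbachol in lithium chloride buffer; plate controls were DMSO basal wells for no effect and reference inhibitor wells for full effect; higher means more IMPase inhibition seen as more IP1 and lower FRET ratio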
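CHO-M1 cells (CHO stably expressing M1 receptor), compound up to 46 uM final, stimulated with carbachol (50 uM as added) in buffer with 50mM LiCl, pH 7.4, 30 min at 37C. Cytosolic IP1 read by TR-FRET; AC50 from Hill fits.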
ALDH1A1 inh – inhibitors of human aldehyde dehydrogenase 1A1. Potency, µM (titrated, usually from 75.3 µM), for inactives: at the highest dose activity, negative = inhibition, actives largely listed as inhibitors. Purified ALDH1A1, NADH fluorescence, propionaldehyde substrate. 220,000 compounds, 7.3% hits. AID 1030. P00352;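 also: potency is read from the fitted curve at half-maximal effect; plate controls were no enzyme wells and a reference inhibitor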
PNC inhibitor – blocks assembly of the perinucleolar compartment | PC3M PTB-GFP, PNC prevalence imaging, 16 h; hits give low values | 140,000 compounds, 3.1% hits | activity change (PNC), negative = inhibition, % at 10 µM | AID 2417;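 active = readout at or below -70, meaning at least 70% loss of cells showing the perinucleolar compartment, a nuclear body marking cancer cells; inconclusive = readout between -30 and a set limit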;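 also: plate controls were DMSO wells for no effect and camptothecin positive control wells for full effect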
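Compounds are pinned in duplicate onto adhered PC3M cells stably expressing GFP-tagged PTB and incubated 16 h at 37 C. Cells are then fixed, nuclei stained with Hoechst, and PNC-positive cells counted.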
HPGD inh – blocks human HPGD enzyme activity; P15428; purified HPGD, NADH fluorescence kinetic, PGE2 substrate; Potency, µM, for the others: top-dose activity change, negative = inhibition, most hits filed as inhibitors; 150,000 compounds, 4.3% hits; also: potency is read from the fitted curve at half-maximal effect
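20 nM HPGD preincubated 15 min at room temperature with compound in 50 mM Tris-HCl pH 8, 0.01% Tween 20. Started with 1 mM NAD+ and 30 uM prostaglandin E2; NADH fluorescence (360/450 nm) read 5 times over 30-s intervals, last minus first.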
ALOX12 inhib – blocks human 12-lipoxygenase activity; Potency, µM (top dose mostly 57.1 µM), for the others: at the highest dose activity change, negative = inhibition, hits mostly inhibitors; P18054; 150,000 compounds, 0.12% hits; purified 12-hLO, xylenol orange hydroperoxide absorbance; active = well fitted curve in the direction sought with a large enough effect; inconclusive = small, poorly fitted or top-dose-only effect, or another doubt; inactive = no such curve, though single readings can be large; an effect the other way counts as inactive or inconclusive; also: potency is read from the fitted curve at half-maximal effect; nearly all actives have a fitted effect of over 55% in size
Target sequence (P18054 whole entry, looked up): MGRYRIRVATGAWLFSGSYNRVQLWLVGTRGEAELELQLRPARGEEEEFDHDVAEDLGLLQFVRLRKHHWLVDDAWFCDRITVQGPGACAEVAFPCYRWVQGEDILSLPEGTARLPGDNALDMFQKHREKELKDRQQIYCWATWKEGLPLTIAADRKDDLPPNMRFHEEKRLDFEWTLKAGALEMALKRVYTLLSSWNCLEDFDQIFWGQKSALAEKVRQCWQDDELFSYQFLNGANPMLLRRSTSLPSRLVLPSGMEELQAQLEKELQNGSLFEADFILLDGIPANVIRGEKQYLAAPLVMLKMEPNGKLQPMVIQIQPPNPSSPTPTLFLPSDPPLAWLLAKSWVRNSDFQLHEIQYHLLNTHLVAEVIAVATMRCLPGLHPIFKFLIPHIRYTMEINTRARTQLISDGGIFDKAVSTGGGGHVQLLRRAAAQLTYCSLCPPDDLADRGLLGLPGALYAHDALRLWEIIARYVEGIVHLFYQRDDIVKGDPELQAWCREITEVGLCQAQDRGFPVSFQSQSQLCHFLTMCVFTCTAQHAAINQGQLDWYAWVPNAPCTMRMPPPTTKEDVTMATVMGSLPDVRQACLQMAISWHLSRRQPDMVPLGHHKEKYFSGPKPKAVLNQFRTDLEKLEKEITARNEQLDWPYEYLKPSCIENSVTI
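Purified human 12hLO (150 nM), preincubated 15 min with compound, then 40 uM arachidonic acid for 30 min, room temperature, Hepes pH 7.0 with 0.01% Triton X-100. Hydroperoxide detected by ferrous iron/xylenol orange; 573/405 nm absorbance ratio gives reaction progress.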
IMPase Li cell – membrane-permeable IMPase blocker, potentiated with lithium; CHO-M1 cells, IP1 TR-FRET (IP-One), carbachol + lithium; Potency, µM (titrated, usually from 59.4 µM), for inactives: top-dose activity, negative = IMPase inhibition, actives largely listed as inhibitors; 210,000 compounds, 0.35% hits; active = well fitted curve in the direction sought with a large enough effect; inconclusive = small, poorly fitted or top-dose-only effect, or another doubt; inactive = no such curve, though single readings can be large; an effect the other way counts as inactive or inconclusive;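 also: IP1 builds up when IMPase is blocked and the TR-FRET signal falls; potency is read from the fitted curve at half-maximal effect; plate controls were basal vehicle for no effect and high inhibitor control for full effect; nearly all actives have a fitted effect of over 50% in size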
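Readout is a homogeneous TR-FRET IP1 immunoassay (Ex 320, Em 665 and 620), where raised cytosolic IP1 lowers signal. Cells were CHO-M1 treated 30 min at 37C with test compounds plus a little lithium; AC50 values came from Hill-equation fitting.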
* marks the source's active call; other numbers are inactive results; ? = inconclusive; . = not tested or not shown; [ ] = another dose, or the depositor's remark. Unless noted, calls follow the shape of the dose curve; as a rule, active = well fitted inhibition curve with a large enough effect (not every such curve was filed as active); inconclusive = small, poorly fitted or top-dose-only effect, or another doubt; inactive = no such curve, though single readings can be large or run the other way. Unless noted, % is scaled to controls: 0 for no effect and ±100 for the full control effect.

SMILES	IMPase inh	ALDH1A1 inh	PNC inhibitor	HPGD inh	ALOX12 inhib	IMPase Li cell
CCC(Sc1nnc2c3ccccc3n(CC)c2n1)C(=O)Nc1sc2c(c1C#N)CCCC2 (configuration not stated)	6.9	17.8µM*	25.2	-28.5%	2.6%	15.4%[38.3 µM]
O=CN1CCN(C[C@H](O)CN2CCCCC2)CC1	.	-8.2%[13.5 µM]	.	-4.0%	4.1%[11.4 µM]	-1.1%
NC(=O)c1c(NC(=S)Nc2ccc(F)cc2)sc2c1CCCC2	.	10µM*	.	.	.	-15.0%
COc1cccc(-n2nnc3c(=O)n(CC(=O)N4CCCc5ccccc54)cnc32)c1	0.1	?	7.6	22.4µM*	-4.6%	23.7%[38.3 µM]
CCOC(=O)c1ccc(NC(=O)C(C)NS(=O)(=O)c2ccc(OC)cc2)cc1 (configuration not stated)	-5.0	14.1µM*	41.7	?	-7.8%	47.1%[38.3 µM]
C=CCc1c(C)nc(SC)nc1Nc1ccc(C(C)=O)cc1	0.2	8.91µM*	14.5	-29.6%	-9.2%	5.2%[38.3 µM]
Cc1ccc(N=Cc2ccc(N(C)C)cc2)cc1	7.1	0.562µM*	-16.1	-15.3%	-0.3%	-23.1%[38.3 µM]
CN(C)S(=O)(=O)c1ccc(N2CCCC2)c(C(=O)NC(c2ccccc2)c2ccccc2)c1	2.9	?	?	?	-6.4%	40.8%[38.3 µM]
COc1ccc(OC)c(-n2cnc3cc(C(=O)O)ccc32)c1	0.0	4.6%	-4.7	15.8µM*	-0.5%	13.6%[38.3 µM]
N#CCCN(C(=S)NC(=O)c1ccco1)c1ccccc1F	.	7.94µM*	.	.	.	6.7%
COCCn1c(-c2ccccc2)nc2ccccc21	.	10.3%	-113.4*	?	4.7%	-11.4%
CC(=O)C1=C(C)Nc2ncnn2C1c1ccccc1Cl (configuration not stated)	?	25.1µM*	-23.2	.	-3.4%	.
CCCCCC(=O)NC(=S)Nc1ccc(N2CCCCC2)c(Cl)c1	-7.8	8.5%	29.0	.	-7.7%	.
COCCNC(=O)c1ccc2ccccc2n1	0.9	?	?	22.4µM*	-1.1%	2.6%[38.3 µM]
Cc1noc(/C=C/N(C)C)c1S(=O)(=O)N1CCc2ccccc21	-0.9	5.62µM*	-28.3	-29.6%	-8.4%	50.8%[38.3 µM]
COc1cc(/C=N/NC(=O)c2nc(-c3ccccc3)n(-c3ccccc3)n2)ccc1O	9.8	-0.6%	44.2	-19.6%	-5.6%	6.3%
CCOc1ccccc1C(=O)NC1CC2CCCC(C1)N2Cc1nnnn1Cc1ccco1 (configuration not stated)	9.5	1µM*	-7.5	0.0%	-2.2%	6.6%[38.3 µM]
CC(C)(C)c1cc2c(O)c(c1)Cc1cc(C(C)(C)C)cc(c1O)Cc1cc(C(C)(C)C)cc(c1O)Cc1cc(C(C)(C)C)cc(c1O)Cc1cc(C(C)(C)C)cc(c1O)Cc1cc(C(C)(C)C)cc(c1O)Cc1cc(C(C)(C)C)cc(c1O)Cc1cc(C(C)(C)C)cc(c1O)C2	.	-2.7%[13.5 µM]	.	-5.2%	-1.2%[11.4 µM]	-18.7%
O=S(=O)(Nc1ccc(S(=O)(=O)Nc2ccccc2)cc1)c1ccccc1	-2.0	?	24.3	-4.1%	6.1%	-4.9%[38.3 µM]
N#Cc1cccc(NC(=O)N2CC[C@@]3(CCCN(C(=O)c4ccco4)C3)C2)c1	.	?	.	-1.3%	0.9%	1.4%
CC(C)(C)c1cnnn1-c1ccc(C=O)cc1	6.1	25.1µM*	?	1.3%	0.7%	-2.9%
O=C1[C@H]2[C@H]3[C@H](O)[C@H](O)C/C(=N/OC[C@@H](O)COCc4ccco4)[C@H]3CC[C@@H]2C(=O)N1C1CCCCC1	.	-1.1%[13.5 µM]	.	.	.	.
O=[N+]([O-])c1ccc(N/N=C/c2cccc(O)c2O)c(S(=O)(=O)N2CCOCC2)c1	.	-8.7%	.	.	.	8.5%
COC(=O)C1=C(C(=O)OC)[C@@H]2Nc3ccccc3[C@@]23C[C@@H](C(=O)OC)N(S(=O)(=O)c2ccc4c(c2)OCCN4C)C3=N1	.	3.1%[13.5 µM]	.	-2.3%	3.0%[11.4 µM]	8.4%
COc1ccc(NC(=O)c2cc(-c3ccccc3)nc3c2c(C)nn3-c2ccccc2)c(OC)c1	.	171.6%	-89.4*	?	-1.9%	-3.7%
SMILES	IMPase inh	ALDH1A1 inh	PNC inhibitor	HPGD inh	ALOX12 inhib	IMPase Li cell
CC(C)(C)NC[C@@H](O)COc1ccccc1C1CCCC1	-0.1[20.6 µM]	-5.1%[20.9 µM]	.	-0.7%	-2.1%[25.6 µM]	-1.4%
COc1ccc(-c2cc(=O)c3ccccc3s2)cc1	10.0	?	13.1	7.94µM*	-11.0%	2.7%[38.3 µM]
Cc1ccc(NC(=S)NCC2CCCO2)cc1C (configuration not stated)	-5.6	?	-17.9	-20.7%	-5.7%	13.8%
CCN1C(=O)C(O)(CC(=O)c2ccc3c(c2)OCCO3)c2ccccc21 (configuration not stated)	1.0	?	19.3	-15.6%	1.9%	-2.1%[38.3 µM]
CCCOc1c(Br)cc(C2C3=C(CCCC3=O)N(C)C3=C2C(=O)CCC3)cc1OC	.	?	-98.1*	?	-4.7%	-10.8%
O=C(c1ccccc1)c1ccc(N2CCNCC2)cc1	-1.4	28.2µM*	56.1	-6.1%	4.0%	20.6%[38.3 µM]
S=C(Nc1ccccc1)N1CCN(C(=S)c2ccccc2)CC1	.	12.6µM*	.	.	.	11.5%
O=C(Cn1cnc2c(oc3ccccc32)c1=O)N1CCCc2ccccc21	-2.4	20µM*	?	-7.0%	-0.2%	32.0%[38.3 µM]
NS(=O)(=O)c1cc2c(cc1Cl)N[C@@H]([C@@H]1C[C@@H]3C=C[C@H]1C3)NS2(=O)=O	3.3	4.1%	.	-1.0%	-3.4%	25.2%
OC(C#CCN1CCCCC1)c1ccccc1 (configuration not stated)	9.9	17.5%	10.4	-3.1%	-0.7%	28.1%[38.3 µM]
CC(C)N1CSC(=S)N(Cc2ccccc2)C1	.	?	.	.	.	-1.2%
O=C1CCCCC(=O)N(c2ccccc2)c2ccccc21	-0.7	5.6%	5.9	-10.2%	1.0%	6.9%[38.3 µM]
O=C(Nn1c(Cc2ccccc2)nc2ccccc2c1=O)c1c(O)c2cccc3c2n(c1=O)CCC3	.	?	.	.	.	8.4%
O=C(Nc1ccc2oc(=O)ccc2c1)c1cc2ccccc2o1	29.4	-2.9%	-118.9*	?	10.1%	11.6%
O=c1c(-c2ccc(F)c(F)c2)nc2cncnc2n1Cc1ccc(F)cc1	.	-13.1%	.	-13.9%	-5.4%	10.8%
Cc1ccc(Cn2c(/C=C/c3ccco3)nc3ccccc32)cc1	6.2	?	-18.8	?	?	15.8%
Cc1cc2cc(CNC(=O)c3ccc(S(=O)(=O)N4CCCC4)cc3)ccc2n1C	-13.3	20µM*	?	-6.2%	-2.7%	20.2%[38.3 µM]
CCOC(=O)C1C(c2cc(OC)c(O)c(OC)c2)NC(=S)NC1(O)C(F)(F)F (configuration not stated)	.	9.6%	-13.5	-3.9%	0.9%	-0.8%
COc1ccc(N2CCCn3c2nc2c3c(=O)n(Cc3ccccc3F)c(=O)n2C)cc1	4.3	8.91µM*	29.6	-5.6%	0.2%	-13.5%[38.3 µM]
O=C(CCN1CCN(CC(=O)Nc2ccccc2F)CC1)Nc1ccccc1F	-1.8	?	?	-0.5%	-3.2%	-4.4%[38.3 µM]
CN1CCN(c2ccc(NC(=O)c3ccc(-c4cccc([N+](=O)[O-])c4)o3)cc2)CC1	.	-3.4%	.	.	.	22.7%
